The text below walks through data of PubChem BioAssay (NCATS).

Several values for one entry are separate records, joined by “and”; a condition that tells them apart may be missing. Equal entries are not always repeated. Inconclusive results are not listed. Unmarked numbers belong to inactive results. Activity calls are given as the source filed them. Calls come from the whole dose curve; as a rule, active = well fitted inhibition curve with a large enough effect; inconclusive = small, poorly fitted or top-dose-only effect; inactive = flat fitted curve, though single readings scatter.

The test system of test [1] is JCK. In words: qHTS profiling for inhibitors of Plasmodium falciparum proliferation (AID 504749). The settings on record: P. falciparum in erythrocytes, SYBR Green DNA, 72 h; series mostly up to 28.7 µM. The procedure, abridged:
(§1)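 In a 72 h erythrocytic culture (37 C, humidified, 5% CO2) at 2.5% hematocrit and 0.3% starting parasitemia, compounds were tested; SYBR Green I in detergent lysis buffer stained parasite DNA overnight.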

The subject of test [2] is PC49. The test is described as above. The settings on record: P. falciparum in erythrocytes, SYBR Green DNA, 72 h; series mostly up to 28.7 µM. The procedure, abridged: as §1
The test system of test [3] is HEK293. In words: Cytotoxic Profiling of Annotated Libraries Using Quantitative High-Throughput Screening (AID 1296008). For max response: % is set by controls: 0 for no effect and ±100 for the full control effect. The settings on record: Five cell lines viability, CellTiter-Glo ATP luminescence, 48-72 h; max response: stronger effect = lower value. In outline:
(§2)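 Cytotoxicity was measured as CellTiter-Glo ATP luminescence, read after 10 min at room temperature. Compound treatment of the cells lasted 48 or 72 hr at 37 degrees Celsius in a qHTS format.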
Background: In ATP-based viability assays light output follows the ATP content of the culture.

For test [4], the system named is KB-3-1. The test is described as above. The settings on record: Five cell lines viability, CellTiter-Glo ATP luminescence, 48-72 h; max response: stronger effect = lower value. In outline:
as §2

Test [5] deals with NIH3T3. Described as above. The settings on record: Five cell lines viability, CellTiter-Glo ATP luminescence, 48-72 h; max response: stronger effect = lower value. The procedure, abridged:
as §2

Test [6] relates to HB3. The test can be described thus: qHTS profiling for inhibitors of Plasmodium falciparum proliferation (AID 504749). The settings on record: P. falciparum in erythrocytes, SYBR Green DNA, 72 h; series mostly up to 28.7 µM. In outline: as §1
(Quantitative high-throughput screening tests each substance at several concentrations.)

Test [7] deals with ICS. The description is as above. The settings on record: P. falciparum in erythrocytes, SYBR Green DNA, 72 h; series mostly up to 28.7 µM. In outline:
as §1

For test [8], the system named is N140. The description is as above. The settings on record: P. falciparum in erythrocytes, SYBR Green DNA, 72 h; series mostly up to 28.7 µM. In outline: as §1
Test [9] deals with P94_40. The test is described as above. The settings on record: P. falciparum in erythrocytes, SYBR Green DNA, 72 h; series mostly up to 28.7 µM. The procedure, abridged:
as §1

Test [10] concerns PC15. The test is described as above. The settings on record: P. falciparum in erythrocytes, SYBR Green DNA, 72 h; series mostly up to 28.7 µM. In outline: as §1
For test [11], the system named is PC26. Described as above. The settings on record: P. falciparum in erythrocytes, SYBR Green DNA, 72 h; series mostly up to 28.7 µM. The procedure, abridged: as §1
For test [12], the system named is SC27B. Described as above. The settings on record: P. falciparum in erythrocytes, SYBR Green DNA, 72 h; series mostly up to 28.7 µM. The procedure, abridged: as §1
The subject of test [13] is TAB109. Described as above. The settings on record: P. falciparum in erythrocytes, SYBR Green DNA, 72 h; series mostly up to 28.7 µM. The procedure, abridged: as §1
Test [14] has as its system TAB165. The test is described as above. The settings on record: P. falciparum in erythrocytes, SYBR Green DNA, 72 h; series mostly up to 28.7 µM. In outline:
as §1

The subject of test [15] is CRL-7250. In words: Cytotoxic Profiling of Annotated Libraries Using Quantitative High-Throughput Screening (AID 1296008). For max response: % is set by controls: 0 for no effect and ±100 for the full control effect. The settings on record: Five cell lines viability, CellTiter-Glo ATP luminescence, 48-72 h; max response: stronger effect = lower value. In outline:
as §2

The subject of test [16] is HaCat. The description is as above. The settings on record: Five cell lines viability, CellTiter-Glo ATP luminescence, 48-72 h; max response: stronger effect = lower value. The procedure, abridged:
as §2

Test [17] deals with W2. The test can be described thus: qHTS profiling for inhibitors of Plasmodium falciparum proliferation (AID 504749). The settings on record: P. falciparum in erythrocytes, SYBR Green DNA, 72 h; series mostly up to 28.7 µM. The procedure, abridged:
as §1

The subject of test [18] is P93_24. The description is as above. The settings on record: P. falciparum in erythrocytes, SYBR Green DNA, 72 h; series mostly up to 28.7 µM. In outline:
as §1

The test system of test [19] is PAD. The description is as above. The settings on record: P. falciparum in erythrocytes, SYBR Green DNA, 72 h; series mostly up to 28.7 µM. The procedure, abridged:
as §1

The subject of test [20] is TAB113. The description is as above. The settings on record: P. falciparum in erythrocytes, SYBR Green DNA, 72 h; series mostly up to 28.7 µM. In outline:
as §1
Note: nearly all actives have a fitted effect of over 60% in size.
Potency is the fitted concentration of half-maximal effect.

In the case of `O=c1[nH]cc(F)c(=O)[nH]1`, the Potency result in [1] and in test [2] was “inactive” in each case. Besides, the Potency in test [3] was 11.8 µM (active); in test [5] it was 3.76 µM (active) and 2.96 µM (active). Further, in [4], the max response was 22.7% and -20.8%.

`CN(Cc1cnc2nc(N)nc(N)c2n1)c1ccc(C(=O)N[C@@H](CCC(=O)O)C(=O)O)cc1`: the Potency in test [6] is 141 nM (active); in [7] it was 112 nM (active); in [9] it was 178 nM (active); in [10], 224 nM (active); in test [2], 178 nM (active); in test [12], 178 nM (active). Also, the Potency in test [15] is 119 nM (active); in test [3], 29.9 nM (active) and 33.2 nM (active); in test [16], 418 nM (active); in test [4] it was 37.2 nM (active); in test [5], 266 nM (active) and 332 nM (active). The Potency result in test [8], in test [11], in [13] and in test [14] was “inactive” throughout.

For `CN(C)CCC=C1c2ccccc2C=Cc2ccccc21`, the Potency entry in test [6] and in test [8] was “inactive” each time. In addition, the figures for the Potency in test [7], in test [17] and in test [3] were 8910 nM (active), 1200 nM (active) and 26.4 µM (active), respectively. Also, the max response in test [15] was -6.55%; in test [4], -7.06% and -14.3%; in [5], -0.444%. Also, in [16], the result was inactive.

For the molecule `CC#C[C@]1(O)CC[C@H]2[C@@H]3CCC4=CC(=O)CCC4=C3[C@@H](c3ccc(N(C)C)cc3)C[C@@]21C`, the Potency in [6] is 12600 nM (active); in [7], 4470 nM (active); in [8] it was 8910 nM (active); in test [18], 11200 nM (active); in test [19] it was 10000 nM (active); in [10], 12600 nM (active). Further, the Potency is 13500 nM (active) in test [11]; 7940 nM (active) in test [12]; 11200 nM (active) in test [13]; 8910 nM (active) in [20]; 6310 nM (active) in test [14]; 6750 nM (active) in test [17]. Further, the Potency in test [3] is 9.35 µM (active). In addition, the max response in [15] is -15.2%; in [16], -29.4% and -8.42%; in test [4] it was -19.9%; in test [5], -20.2% and -3.41%.

Take `CN(C)CCCN1c2ccccc2CCc2ccc(Cl)cc21`: the Potency entry in test [6], in [1] and in [12] was “inactive” each time. In addition, the Potency in [7] was 10000 nM (active); in test [17], 1900 nM (active); in test [3] it was 13.2 µM (active) and 8.41 µM (active). Besides, the values for the max response in test [15] and in test [5] were -24.3% and -22.1%, respectively. Moreover, the outcome in test [16] was inactive.

In the case of `O=C(Nc1ccc([N+](=O)[O-])cc1Cl)c1cc(Cl)ccc1O`, the Potency in test [7] is 631 nM (active); in [8] it was 631 nM (active); in test [19], 631 nM (active); in [12], 631 nM (active); in test [20] it was 708 nM (active); in test [14], 355 nM (active). Also, the Potency in test [17] was 953 nM (active). In addition, the Potency entry in test [1], in [11] and in [2] was “inactive” in each case.

Consider `CC(COc1ccccc1)N(CCCl)Cc1ccccc1` (stereo unspecified), for which the Potency result in test [6], in [1], in [19], in test [10] and in test [2] was “inactive” throughout. Moreover, the Potency in [7] is 11200 nM (active); in [17], 6010 nM (active).

On to `CN1CCC(=C2c3ccccc3CC(=O)c3sccc32)CC1`, for which the Potency entry in test [6], in test [10] and in test [2] was “inactive” in each case. In test [17], the Potency is 1200 nM (active). The max response in test [15] is 4.7% and -3.04%; in test [16], 0.22%; in [4], -4.06%; in test [5], -5.39%. Also, the molecule was classed as inactive in [16] and in test [5].

In the case of `COc1cc2nc(N3CCN(C(=O)C4COc5ccccc5O4)CC3)nc(N)c2cc1OC` (stereo unspecified), the max response was -6.13% in test [16]; 19.6% and -6.62% in test [4]; -16.5% in test [5]. Moreover, the outcome in [16] and in test [5] was inactive.

Regarding `Clc1ccccc1C(c1ccccc1)(c1ccccc1)n1ccnc1`, the Potency was 501 nM (active) in test [6]; 126 nM (active) in [7]; 708 nM (active) in test [1]; 224 nM (active) in test [8]; 126 nM (active) in test [18]; 631 nM (active) in test [9]. In addition, the Potency was 355 nM (active) in [19]; 1000 nM (active) in test [10]; 572 nM (active) in test [11]; 1000 nM (active) in [2]; 398 nM (active) in [12]; 794 nM (active) in test [13]. In addition, the Potency is 631 nM (active) in [20], 100 nM (active) in test [14], 405 nM (active) in [17] and 20.9 µM (active) in [3]. Besides, the max response is -11.6% and -17.2% in test [15]; -12.4% and -20.3% in test [16]; -12.5% in test [4].
